Measured values reported in PubChem BioAssay (Tox21).
A number with no mark means an inactive call. Records with an inconclusive call do not appear. Where a call stands in place of a potency, no number is given. Calls of active or inactive are those of the source. Unless noted, the call rests on the fitted dose curve.

Experiments:
[1] = Nuclear factor erythroid 2-related factor 2/antioxidant responsive element (Nrf2/ARE) small molecule agonists: qHTS cell viability counter screen in human keratinocytes (AID 1919968; active means well fitted curve in the direction sought with a large enough effect in the repeat runs; an effect the other way counts as inactive or inconclusive; further: nearly all actives have a fitted effect of over 55% in size)
Outline: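 Seed 1,500 KeratinoSens cells per well, then incubate 5 h at 37 C/5% CO2. Add compounds in DMSO and incubate 23 h. Add CellTiter-Fluor, wait 1 h and read fluorescence.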

[2] = Nuclear factor erythroid 2-related factor 2/antioxidant responsive element (Nrf2/ARE) small molecule agonists: luciferase reporter gene qHTS assay in human keratinocytes (AID 1919969); further: nearly all actives have a fitted effect of over 35% in size
[3] = target: Gonadotropin-releasing hormone receptor (Homo sapiens) (UniProt P30968); experiment: Human gonadotropin-releasing hormone receptor (GnRHR) small molecule agonists, calcium flux assay in GnRHR-HEK293 cells (AID 1920063); further: nearly all actives have a fitted effect of over 35% in size
Outline: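 Cells: HEK293 stably expressing human GnRHR. Steps: overnight (18 h) culture, 1 h calcium dye loading at 37 C, compound addition, kinetic fluorescence read at 480/540 nm. Each compound tested at 15 concentrations in triplicate.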

[4] = target: KiSS-1 receptor (Homo sapiens) (UniProt Q969F8); experiment: Human kisspeptin (KISS1R) small molecule agonists, calcium flux assay in KISS1R-HEK293 cells (AID 1920064; active means well fitted curve in the direction sought with a large enough effect in the repeat runs; an effect the other way counts as inactive or inconclusive)
Outline: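 Cells plated and incubated 18 h; dye added, 1 h at 37 C; compounds in DMSO pinned in; signal read at 480/540 nm every second for 3 min. Each compound tested at 15 concentrations in triplicate.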

[5] = G protein-coupled receptor (GPCR) small molecule agonists, calcium flux assay: HEK293 wild type cell line counter screen (AID 1920065)
Outline: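 Counter-screen of the Tox21 10K library for non-specific calcium release: dye-loaded cells received compounds in DMSO and were monitored by kinetic fluorescence (480/540 nm, 3 min). Fifteen concentrations, run in triplicate.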

[6] = p53 small molecule agonists, cell-based qHTS assay with human liver microsomes (AID 1963577);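 further: p53 response element beta-lactamase reporter cells with liver microsomes plus NADPH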
Outline: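 Reporter activation was measured by LiveBLAzer fluorescence intensity in p53RE-bla cells, which had been exposed to compounds for 16 h at 37 C alongside 0.5 mg/mL human liver microsomes and 0.5 mg/mL NADPH (final concentrations).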

[7] = p53 small molecule agonists, cell-based qHTS assay with rat liver microsomes (AID 1963578)
Outline: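 Compound in DMSO added to p53RE-bla cells 5 h post-plating; rat microsomes/NADPH 0.5 mg/mL final; 16 h, 37 C; LiveBLAzer 2 h RT.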

[8] = p53 small molecule agonists, cell-based qHTS assay with human liver microsomes: qHTS cell viability counter screen (AID 1963579); further: nearly all actives have a fitted effect of over 45% in size
Outline: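 HLM-supplemented (0.5 mg/mL final) and NADPH-supplemented (0.5 mg/mL final) p53RE-bla cultures, 4,000 cells per well, were dosed with compounds in DMSO for 16 h at 37 C; luminescent ATP detection (CellTiter-Glo, 30 min, room temperature) quantified surviving cells.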

[9] = p53 small molecule agonists, cell-based qHTS assay with rat liver microsomes: qHTS cell viability counter screen (AID 1963580); further: nearly all actives have a fitted effect of over 45% in size
Outline: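 Intracellular ATP, by CellTiter-Glo luminescence, defines viability. HCT-116 p53RE-bla cells, 4,000 per well, were compound-treated in the presence of rat liver microsomes and NADPH for 16 h at 37 C.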

[10] = p53 small molecule agonists, cell-based qHTS assay: qHTS cell viability counter screen (AID 1963581); further: nearly all actives have a fitted effect of over 45% in size
Outline: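 Cells: HCT-116 with p53 response element-driven beta-lactamase. Treatment: 16 h, 37 C, compounds in DMSO. Read: CellTiter-Glo luminescence after 30 min RT.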

[11] = p53 small molecule agonists, cell-based qHTS assay (AID 1963582; active means well fitted activation curve with a large enough effect in the signal ratio in the repeat runs, not every such curve was filed as active; the % refers to the signal ratio)
Outline: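 Quantitative HTS in p53RE-bla cells: after a 5 h settling period, compounds delivered in DMSO were left on cells for 16 h at 37 C, and reporter induction was measured as fluorescence following 2 h substrate loading.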

[12] = target: 5-hydroxytryptamine receptor 2A (Homo sapiens) (UniProt P28223); experiment: 5-hydroxytryptamine receptor 2A (HTR2A) small molecule antagonists, cell-based qHTS assay (AID 1963586); further: nearly all actives have a fitted effect of over 45% in size; further: potency means the concentration at half of the fitted maximal effect
Outline: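 Antagonist-mode intracellular calcium assay: DOI (4 nM) added after 5 min compound pre-incubation at room temperature to dye-loaded HTR2A-CHO cells. Fluorescence followed for 3 min, sampled every second.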

[13] = target: 5-hydroxytryptamine receptor 2A (Homo sapiens) (UniProt P28223); experiment: 5-hydroxytryptamine receptor 2A (HTR2A) small molecule agonists, cell-based qHTS assay (AID 1963587); further: nearly all actives have a fitted effect of over 30% in size
Outline: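 Kinetic calcium-flux fluorescence (2 min, 1 sec intervals) after compound addition in agonist mode. HTR2A-CHO cells were cultured 18 h, then dye-loaded 1 h at 37 C.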

[14] = target: Muscarinic acetylcholine receptor M1 (Homo sapiens) (UniProt P11229); experiment: Cholinergic receptor muscarinic 1 (CHRM1) small molecule antagonists, cell-based qHTS assay (AID 1963588); further: nearly all actives have a fitted effect of over 40% in size
Outline: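 CHRM1-CHO calcium-flux assay, antagonist mode. Cells were seeded 18 h, dye-loaded 1 h at 37 C and given compound for 5 min at RT, then acetylcholine was added at 50nM. FDSS fluorescence was read 3 min; 15 concentrations, three runs.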

[15] = target: Muscarinic acetylcholine receptor M1 (Homo sapiens) (UniProt P11229); experiment: Cholinergic receptor muscarinic 1 (CHRM1) small molecule agonists, cell-based qHTS assay (AID 1963589); further: nearly all actives have a fitted effect of over 35% in size
Outline: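 Agonist-mode qHTS in CHO cells stably carrying human muscarinic M1. Intracellular calcium is tracked by fluorescence every second after compound transfer; each compound runs at 15 concentrations in three independent runs.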

[16] = cAMP Responsive Elements (CRE) small molecule agonists, cell-based qHTS assay (AID 1963590)
Outline: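 Agonist mode qHTS in CRE-bla HEK 293T cells: compounds dosed from DMSO for 3 h at 37 C/5% CO2, followed by LiveBLAzer B/G FRET substrate for 2 h at room temperature.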

[17] = cAMP Responsive Elements (CRE) small molecule antagonists, cell-based qHTS assay (AID 1963591; active means well fitted inhibition curve with a large enough effect in the signal ratio in the repeat runs, not every such curve was filed as active; the % refers to the signal ratio)
Outline: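 Antagonist mode: test compounds are co-incubated with the adenylyl cyclase activator NKH477 (0.25 uM final) on CRE-bla HEK293T cells for 3 h at 37 °C, followed by LiveBLAzer substrate loading.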

[18] = target: Beta-2 adrenergic receptor (Homo sapiens) (UniProt P07550); experiment: Adrenergic beta2 receptor (ADRB2) small molecule antagonists, cell-based qHTS assay (AID 1963592); further: series mostly up to about 92 µM; nearly all actives have a fitted effect of over 50% in size
Outline: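 Cells (CHO, stable ADRB2 overexpression) incubated 18-20hr at 37C; compounds added from DMSO; agonist mix (1nM isoproterenol, 100uM IBMX, 25uM Ro-20-1724) added; 0.5hr RT; d2-cAMP and anti-cAMP-cryptate added; 1hr RT; 665/615 nm read.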

[19] = target: Beta-2 adrenergic receptor (Homo sapiens) (UniProt P07550); experiment: Adrenergic beta2 receptor (ADRB2) small molecule agonists, cell-based qHTS assay (AID 1963593);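 further: CHO cells stably overexpressing human ADRB2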
Outline: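 CHO cells stably over-expressing ADRB2 were plated overnight at 37C, then dosed with compounds plus a stimulation mix containing 100uM IBMX and 25uM Ro-20-1724 for 0.5hr at room temperature. cAMP was measured by HTRF competition, 1hr.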

[20] = target: D(2) dopamine receptor (Homo sapiens) (UniProt P14416); experiment: Dopamine D2 receptor (DRD2) small molecule agonists, cell-based qHTS assay (AID 1963594); further: nearly all actives have a fitted effect of over 35% in size
Outline: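 cAMP accumulation in DRD2-HEK293 cells measured by HTRF after 1 h detection; compounds added 10 min before NKH477 (200nM […]) forskolin-analogue stimulation, 30 min at room temperature, with Ro20-1724 present at 0.1 mM final.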

KiSS-1 receptor (Homo sapiens), sequence (Q969F8 whole entry, looked up): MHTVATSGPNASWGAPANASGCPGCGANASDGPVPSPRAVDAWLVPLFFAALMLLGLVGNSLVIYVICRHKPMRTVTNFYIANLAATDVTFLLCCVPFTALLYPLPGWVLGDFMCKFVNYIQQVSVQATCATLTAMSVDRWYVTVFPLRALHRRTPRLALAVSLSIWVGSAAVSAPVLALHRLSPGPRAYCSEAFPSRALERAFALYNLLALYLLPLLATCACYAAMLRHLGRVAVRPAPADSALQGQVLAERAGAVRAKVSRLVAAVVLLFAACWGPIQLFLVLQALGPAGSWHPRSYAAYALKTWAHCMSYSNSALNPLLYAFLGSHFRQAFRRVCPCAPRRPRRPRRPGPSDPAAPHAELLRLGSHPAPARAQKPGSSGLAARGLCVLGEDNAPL
5-hydroxytryptamine receptor 2A (Homo sapiens), sequence (P28223 whole entry, looked up): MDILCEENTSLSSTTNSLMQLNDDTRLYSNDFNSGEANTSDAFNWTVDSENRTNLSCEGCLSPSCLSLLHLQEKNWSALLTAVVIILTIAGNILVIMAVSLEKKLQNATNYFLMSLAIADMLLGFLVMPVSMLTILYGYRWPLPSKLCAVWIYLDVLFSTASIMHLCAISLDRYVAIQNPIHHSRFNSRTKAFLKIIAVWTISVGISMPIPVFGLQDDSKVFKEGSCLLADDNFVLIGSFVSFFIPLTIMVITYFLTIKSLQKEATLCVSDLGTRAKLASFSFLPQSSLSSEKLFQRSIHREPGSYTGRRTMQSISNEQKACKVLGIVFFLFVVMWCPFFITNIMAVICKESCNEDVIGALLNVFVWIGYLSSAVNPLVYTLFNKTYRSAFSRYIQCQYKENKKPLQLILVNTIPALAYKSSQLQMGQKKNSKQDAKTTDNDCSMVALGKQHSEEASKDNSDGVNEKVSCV
D(2) dopamine receptor (Homo sapiens), sequence (P14416 whole entry, looked up): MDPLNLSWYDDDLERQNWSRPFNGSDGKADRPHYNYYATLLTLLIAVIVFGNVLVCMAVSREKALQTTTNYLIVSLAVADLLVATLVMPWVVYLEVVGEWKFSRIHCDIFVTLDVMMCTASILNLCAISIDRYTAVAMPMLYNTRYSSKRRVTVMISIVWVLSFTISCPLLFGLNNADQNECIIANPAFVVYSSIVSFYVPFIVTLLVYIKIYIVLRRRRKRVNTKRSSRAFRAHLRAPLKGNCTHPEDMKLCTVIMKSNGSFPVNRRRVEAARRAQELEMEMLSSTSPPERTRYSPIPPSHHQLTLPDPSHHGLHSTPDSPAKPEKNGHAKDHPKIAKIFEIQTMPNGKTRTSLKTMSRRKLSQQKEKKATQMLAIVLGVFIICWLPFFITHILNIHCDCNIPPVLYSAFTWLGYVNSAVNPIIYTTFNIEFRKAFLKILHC
Beta-2 adrenergic receptor (Homo sapiens), sequence (P07550 whole entry, looked up): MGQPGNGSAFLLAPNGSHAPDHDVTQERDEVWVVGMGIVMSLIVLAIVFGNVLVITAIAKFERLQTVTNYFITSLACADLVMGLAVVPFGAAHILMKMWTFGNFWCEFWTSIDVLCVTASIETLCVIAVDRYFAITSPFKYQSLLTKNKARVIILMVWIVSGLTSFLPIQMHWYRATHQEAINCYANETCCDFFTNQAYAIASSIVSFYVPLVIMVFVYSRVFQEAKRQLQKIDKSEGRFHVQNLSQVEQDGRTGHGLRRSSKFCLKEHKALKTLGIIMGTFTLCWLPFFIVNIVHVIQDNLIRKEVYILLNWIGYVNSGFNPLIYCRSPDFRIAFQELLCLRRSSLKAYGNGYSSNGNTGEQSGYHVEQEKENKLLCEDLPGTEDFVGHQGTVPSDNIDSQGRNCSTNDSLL
Muscarinic acetylcholine receptor M1 (Homo sapiens), sequence (P11229 whole entry, looked up): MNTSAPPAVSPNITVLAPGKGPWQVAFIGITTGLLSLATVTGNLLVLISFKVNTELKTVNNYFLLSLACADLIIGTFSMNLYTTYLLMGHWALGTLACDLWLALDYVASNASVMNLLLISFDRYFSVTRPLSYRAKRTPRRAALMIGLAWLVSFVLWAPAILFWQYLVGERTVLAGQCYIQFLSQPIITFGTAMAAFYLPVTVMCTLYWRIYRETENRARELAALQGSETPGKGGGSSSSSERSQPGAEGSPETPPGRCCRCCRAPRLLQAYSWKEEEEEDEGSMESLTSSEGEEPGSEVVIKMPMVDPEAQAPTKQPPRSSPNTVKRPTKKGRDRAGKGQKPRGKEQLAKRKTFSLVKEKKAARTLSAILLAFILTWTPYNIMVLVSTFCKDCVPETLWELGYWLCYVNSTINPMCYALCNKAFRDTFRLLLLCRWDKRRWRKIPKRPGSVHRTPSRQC
Gonadotropin-releasing hormone receptor (Homo sapiens), sequence (P30968 whole entry, looked up): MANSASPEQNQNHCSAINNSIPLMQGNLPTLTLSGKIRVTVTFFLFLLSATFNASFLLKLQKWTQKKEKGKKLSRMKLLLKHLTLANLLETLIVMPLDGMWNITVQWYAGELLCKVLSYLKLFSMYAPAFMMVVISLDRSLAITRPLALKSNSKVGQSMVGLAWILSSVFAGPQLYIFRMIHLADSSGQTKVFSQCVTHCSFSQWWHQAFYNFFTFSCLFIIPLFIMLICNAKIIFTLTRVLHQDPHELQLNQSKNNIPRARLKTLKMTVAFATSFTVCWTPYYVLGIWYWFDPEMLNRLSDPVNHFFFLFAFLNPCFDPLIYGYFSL

Row | Structure (SMILES) | Potency [1] | Potency [2] | Potency [3] | Potency [4] | Potency [5] | Potency [6] | Potency [7] | Potency [8] | Potency [9] | Potency [10] | Potency [11] | Potency [12] | Potency [13] | Potency [14] | Potency [15] | Potency [16] | Potency [17] | Potency [18] | Potency [19] | Potency [20]
1 | Nc1ccc2c(S(=O)(=O)O)cccc2c1S(=O)(=O)O | inactive | inactive | inactive | inactive | inactive | inactive | inactive | inactive | inactive | inactive | inactive | inactive | inactive | inactive | inactive | inactive | inactive | inactive | inactive | inactive
2 | C1C[C@@H]2[C@H]3CC[C@H](C3)[C@@H]2C1 | inactive | inactive | inactive | inactive | inactive | inactive | inactive | inactive | inactive | inactive | inactive | inactive | inactive | inactive | inactive | inactive | inactive | inactive | inactive | inactive
3 | CC(=O)Nc1ccc(N=Nc2cc(C)ccc2O)cc1 | inactive | inactive | inactive | inactive | inactive | inactive | inactive | inactive | inactive | inactive | inactive | inactive | inactive | inactive | inactive | inactive | inactive | inactive | inactive | inactive
4 | OCCN1CCN(CCCN2c3ccccc3C=Cc3ccccc32)CC1 | inactive | inactive | inactive | inactive | inactive | inactive | inactive | inactive | inactive | inactive | inactive | 16.3 µM (active) | inactive | inactive | inactive | inactive | inactive | inactive | inactive | inactive
5 | O=S(=O)(O)C(F)(F)F | inactive | inactive | inactive | inactive | inactive | inactive | inactive | inactive | inactive | inactive | inactive | inactive | inactive | inactive | inactive | inactive | inactive | inactive | inactive | inactive
6 | O=C1C(c2[nH]c3ccc(S(=O)(=O)O)cc3c2O)=Nc2ccc(S(=O)(=O)O)cc21 | inactive | inactive | inactive | inactive | inactive | inactive | inactive | inactive | inactive | inactive | inactive | inactive | inactive | inactive | inactive | inactive | inactive | inactive | inactive | inactive
7 | O=C(OC(=O)c1ccccc1)c1ccccc1 | inactive | inactive | inactive | inactive | inactive | inactive | inactive | inactive | inactive | inactive | inactive | inactive | inactive | inactive | inactive | inactive | inactive | inactive | inactive | inactive
8 | CC(=O)c1ccccc1N | inactive | inactive | inactive | inactive | inactive | inactive | inactive | inactive | inactive | inactive | inactive | inactive | inactive | inactive | inactive | inactive | inactive | inactive | inactive | inactive
9 | CCCCC(C)C(=O)O (stereo not given) | inactive | inactive | inactive | inactive | inactive | inactive | inactive | inactive | inactive | inactive | inactive | inactive | inactive | inactive | inactive | inactive | inactive | inactive | inactive | inactive
10 | CCCCCCCCCOS(=O)(=O)O | inactive | inactive | inactive | inactive | inactive | inactive | inactive | inactive | inactive | inactive | inactive | inactive | inactive | inactive | inactive | inactive | inactive | inactive | inactive | inactive
11 | O=c1[nH]c(=O)c2ccccc2o1 | inactive | inactive | inactive | inactive | inactive | inactive | inactive | inactive | inactive | inactive | inactive | inactive | inactive | inactive | inactive | inactive | inactive | inactive | inactive | inactive
12 | CCCCc1ncc(/C=C(\Cc2cccs2)C(=O)O)n1Cc1ccc(C(=O)O)cc1 | inactive | inactive | inactive | inactive | inactive | inactive | inactive | inactive | inactive | inactive | inactive | inactive | inactive | inactive | inactive | inactive | inactive | inactive | inactive | inactive
13 | CC1=CC(=O)[C@H]2C[C@@H]1C2(C)C | inactive | inactive | inactive | inactive | inactive | inactive | inactive | inactive | inactive | inactive | inactive | inactive | inactive | inactive | inactive | inactive | inactive | inactive | inactive | inactive
14 | CCCc1c2oc(C(=O)O)cc(=O)c2cc2c(=O)cc(C(=O)O)n(CC)c12 | inactive | inactive | inactive | inactive | inactive | inactive | inactive | inactive | inactive | inactive | inactive | inactive | inactive | inactive | inactive | inactive | inactive | inactive | inactive | inactive
